# Several values for one entry are separate records, joined by “and”; a condition that tells them apart may be missing. Identical values can stand only once. The panel holds about 83,000 compounds, 20% with a hit somewhere; the sample as a whole holds those more often.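 Cell lines were cultured in 96-well plates, exposed to a single compound concentration, and assessed for percent growth 48 hours later.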 Activity calls are given as the source filed them. Rule for the calls: active = growth percent below 10; inactive = the rest.
# System: UACC-62 melanoma
# Experiment: NCI-60 one-dose screen, 48 h (100 = growth as untreated, 0 = no growth, -100 = all killed)
# Conditions: 10 µM unless noted
row,SMILES,growth
1,N#C/C=C1\C=CC(O)C(O)C1OC1OC(CO)C(O)C(O)C1O (stereo not given),95% [100 µM] (inactive) and 88.4% [100 µM] (inactive)
2,COC(=O)C(=O)C(C(=O)C(=O)Nc1nc2ccc(C)cc2s1)c1nc2ccc([N+](=O)[O-])cc2[nH]c1=O (stereo not given),61.1% [100 µM] (inactive) and 52.2% [100 µM] (inactive)
3,C/C(O)=C/c1nc2sc(C)c(C)c2c(=O)s1,19.1% [100 µM] (inactive) and 37.1% [100 µM] (inactive)
4,COc1ccc2cc1Oc1ccc(cc1)C[C@@H]1c3cc(c(OC)cc3CCN1C)Oc1c(OC)c(OC)cc3c1[C@H](C2)N(C)CC3,20.3% [100 µM] (inactive) and -83.9% [100 µM] (active)
5,N#CC1(C#N)C2CCCCC23OC(=N)C1(C#N)C(c1ccccc1)O3 (stereo not given),-40.1% [100 µM] (active)
6,COC(=O)c1ccc(NC(=O)O/N=C(\Cl)C(C)C)cc1,-90.3% [100 µM] (active) and -100% [100 µM] (active)
7,Cc1ccc(OCC2OC(n3cnc4nc(Cl)nc(Cl)c43)CC2Oc2ccc(C)cc2)cc1 (stereo not given),-72.2% [100 µM] (active) and -100% [100 µM] (active)
8,Cc1cc(S(=O)(=O)O)c(NC(=O)c2oc3cc(O)ccc3c(=O)c2C)cc1Cl,85.1% [100 µM] (inactive) and 89.4% [100 µM] (inactive)
9,O=C1NC(N/N=C\c2ccccc2)=N/C1=C/c1ccccc1,-53.2% [100 µM] (active) and -100% [100 µM] (active)
10,C=C(C)C(=O)OC1CC2(C)OC(=CC2=O)C(C)CC2OC(=O)C(=C)C12 (stereo not given),-97% [100 µM] (active)
11,Cc1ccc(/C=N/Nc2ccccn2)s1,74.5% [100 µM] (inactive) and 87.7% [100 µM] (inactive)
12,CNc1nc2c(C)ccc3[nH]c(N(C)C)nc3c-2n1,30.8% [100 µM] (inactive) and 2.14% [100 µM] (active)
13,CC(C)=CCc1c(OC(=O)c2c(C)cc(O)cc2O)cc(CO)c(CO)c1O,-76.6% [100 µM] (active) and -100% [100 µM] (active)
14,C=C1C(=O)O[C@H]2C[C@@]3(C)[C@H](O)CCC(=C)[C@@H]3[C@@H](OC(C)=O)[C@H]12,-98.5% [100 µM] (active) and -92.2% [100 µM] (active)
15,CC(C)(C)c1cc(C2COC(=O)COCCOCC(=O)OCCOCCO2)cc(C(C)(C)C)c1O (stereo not given),24.1% [100 µM] (inactive) and -65.6% [100 µM] (active)
16,CCO/C=N\C1=C(C#N)SC2=N/C(=C\c3ccc(OC)cc3)C(=O)N21,71.9% [100 µM] (inactive) and 70.7% [100 µM] (inactive)
17,C/C=C1\NC(=O)[C@H]2CSSCCC=C[C@H](CC(=O)N[C@H](C(C)C)C(=O)N2)OC(=O)[C@H](C(C)C)NC1=O,-83.2% [0.1 µM] (active) and -98.1% [0.1 µM] (active)
18,COC(=O)C(Cc1nc2ccccc2[nH]c1=O)C(=O)C(=O)Nc1cc(C(F)(F)F)ccc1Cl (stereo not given),-87.8% [100 µM] (active) and -39.4% [100 µM] (active)
19,COC(=O)c1cc(C#N)[nH]c1-c1ccsc1,67.3% [100 µM] (inactive) and 25.1% [100 µM] (inactive)
20,CN(C)c1ccc(/C=N/n2c(-c3ccccc3)nc3ccccc3c2=O)cc1,47.5% [100 µM] (inactive) and 13.6% [100 µM] (inactive)
21,CC(C)O/N=C/c1cc(NC(=S)OC(C)C)ccc1Cl,13.4% [100 µM] (inactive) and 21.6% [100 µM] (inactive)
22,COc1ccc(-c2coc3c4c(ccc3c2=O)OCO4)cc1OC,43.3% [100 µM] (inactive) and 6.94% [100 µM] (active)
23,COc1ccc2cc(CN3CCC(C4CCNCC4)CC3)ccc2c1,-93.1% [100 µM] (active) and -100% [100 µM] (active)
24,Cc1ccc(OC2CC(n3cnc4ncnc(Cl)c43)OC2Oc2ccc(C)cc2)cc1 (stereo not given),11.7% [100 µM] (inactive) and -100% [100 µM] (active)
25,O=C(Cc1nc2ccc(C(=O)c3ccccc3)cc2[nH]c1=O)C(=O)Nc1ccccc1[N+](=O)[O-],30.2% [100 µM] (inactive) and -20.2% [100 µM] (active)

# Reference: PubChem BioAssay (NCI)
